In the library only some 1.6% were active in any assay of this set; here they are far more common.
eIF4H inh: human eIF4H binding inhibitors, primary screen, translation initiation inhibitor project, biochemical, uHTS, fluorescence polarization | Eukaryotic translation initiation factor 4H (Homo sapiens), Q15056 | 0.94% of 290,000 active | eIF4H fluorescence polarization binding assay | inhibition, % at 35 µM;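 note: calls also rest on retests at 20 µM and on dose response follow-up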
eIF4E 4G PPI: eIF4E–eIF4G protein interaction inhibitors, primary screen, biochemical, uHTS, TR-FRET, eIF4GI fragment; 0.37% of 220,000 active; TR-FRET eIF4E-eIF4GI(517-606) binding, 2 h; inhibition, % at 21.7 µM; Eukaryotic translation initiation factor 4E (Mus musculus) + Eukaryotic translation …; AID 782, 2007;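 active = inhibition above about 30%, limit read from the data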
MLLE-PAM2 inh: inhibitors of PABP1 MLLE–PAM2 peptide binding, primary screen, biochemical, fluorescence polarization, FITC-PAM2, GST-MLLE. inhibition, % at 20 µM. Polyadenylate-binding protein 1 (Homo sapiens), P11940. 0.36% of 360,000 active; in the data active = inhibition above about 35%, passing the limit was not always enough
Target sequence (P11940 whole entry, looked up): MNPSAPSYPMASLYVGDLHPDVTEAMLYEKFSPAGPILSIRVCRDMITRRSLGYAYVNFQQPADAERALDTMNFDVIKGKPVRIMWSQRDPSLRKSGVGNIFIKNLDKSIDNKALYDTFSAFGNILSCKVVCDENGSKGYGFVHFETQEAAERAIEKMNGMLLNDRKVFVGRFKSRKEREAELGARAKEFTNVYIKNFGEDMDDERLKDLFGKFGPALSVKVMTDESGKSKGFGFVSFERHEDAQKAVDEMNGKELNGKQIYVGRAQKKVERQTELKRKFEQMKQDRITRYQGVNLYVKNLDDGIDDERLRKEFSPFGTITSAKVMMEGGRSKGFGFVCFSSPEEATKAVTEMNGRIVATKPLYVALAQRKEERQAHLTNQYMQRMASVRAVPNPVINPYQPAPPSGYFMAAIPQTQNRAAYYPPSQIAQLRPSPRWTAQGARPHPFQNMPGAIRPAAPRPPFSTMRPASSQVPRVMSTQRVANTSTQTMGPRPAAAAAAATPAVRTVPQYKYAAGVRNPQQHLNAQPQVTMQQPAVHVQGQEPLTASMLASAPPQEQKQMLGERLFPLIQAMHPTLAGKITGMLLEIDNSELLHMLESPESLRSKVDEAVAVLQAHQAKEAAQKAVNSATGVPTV
PABP polyA inh: PABP poly(A) RNA binding inhibitors, primary screen, biochemical, fluorescence polarization, uHTS; Polyadenylate-binding protein 1 (Homo sapiens), P11940; inhibition, % at 35 µM; 1% of 290,000 active;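 note: calls also rest on retests at 20 µM and on dose response follow-up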
PERK inh: block of dimerizer-induced PERK translation repression, primary screen, PERK inhibitor project, CHO PERK-DD cells, SEAP luminescence, HTS. AID 1416, 2008. inhibition, % at 5.6 µM. 0.17% of 220,000 active. CHO PERK-DD fusion, SEAP luminescence translation reporter. Eukaryotic translation initiation factor 2-alpha kinase 3 (Homo sapiens), Q9NZJ5;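 active = inhibition above the mean inhibition of all tested compounds plus 3 SD, set separately per screening campaign, cut at about 2.9% in these data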;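 note: PERK kinase domain activated by AP20187 dimerizer at 100 nM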
Hits are given with their value; - = inactive; ? = inconclusive; . = no result shown; + = active, no number; [ ] = remark or other dose. Unless noted, the rule behind the calls is not given here.

SMILES	eIF4H inh	eIF4E 4G PPI	MLLE-PAM2 inh	PABP polyA inh	PERK inh
CC1C2C(C)N(C)C(=O)N(C)C2N(C)C(=O)N1C (stereo not drawn)	-	-	53	-	-
CC1(OC(=O)C2CCCC2)C(=O)C=C2C=C(c3ccsc3)N(Cc3ccccc3)C=C2C1=O (stereo not drawn)	-	-	-	-	.
Cc1cccc(NC(=O)C2CCCN(S(=O)(=O)c3ccc(-n4cnnn4)cc3)C2)c1 (stereo not drawn)	-	.	-	-	.
O=C(O)C=C(Br)Br	-	.	-	-	.
Cc1csc2c(=O)sc(NC(=O)c3ccc(F)cc3)nc12	-	-	-	-	5.2
Nc1ccccc1NC1=CC(=O)CC(c2ccco2)C1 (stereo not drawn)	91	-	-	91	-
CCCCN1C(=O)C(CC(=O)NCCCN(C)C)CC(C(=O)N(C)C)=C1C (stereo not drawn)	.	.	-	.	.
O=C(O)c1cc([N+](=O)[O-])ccc1C(=O)Nc1cccc([N+](=O)[O-])c1	-	.	-	-	.
Cc1ccc(C(=O)NC(=S)NNS(=O)(=O)c2ccccc2)cc1	-	-	41.1	-	-
COc1ccc(-c2cc(C(=O)N3CCN(c4ccccc4OC)CC3)no2)cc1	-	.	-	-	.
Cc1ccc(S(=O)(=O)N(CC(=O)O)Cc2ccco2)cc1	71.3	-	-	20.7	-
O=C1C(Cl)=C(Nc2ccc(O)cc2)C(=O)c2ccccc21	-	-	-	-	-
CN1CCN(C(c2ccc(C(F)(F)F)cc2)c2cc(Cl)c3cccnc3c2O)CC1 (stereo not drawn)	-	.	.	-	.
CN(CC(=O)NCCc1ccc(S(N)(=O)=O)cc1)S(=O)(=O)c1ccc(Br)s1	-	.	-	-	.
Oc1ccccc1C=Nc1ccccc1-c1nc2ccccc2[nH]1	5.7	-	-	58	-
CCCc1cc(=O)[nH]c(SCCOc2ccc(Cl)cc2)n1	-	-	-	-	2.9
Cc1cc(=O)n2nc(-c3ccccc3)sc2n1	56	-	-	65	-
CCCCNC(=O)c1cc2cccc([N+](=O)[O-])c2[nH]1	-	-	-	-	-
CC(=O)N1CCN(Cc2nc3cc(NC(=O)C4CCCCC4)ccc3n2C)CC1	-	-	-	-	-
COc1ccc(NS(=O)(=O)c2cccc(C(=O)NNC(=O)c3ccccc3O)c2)cc1	.	.	-	.	.
CC(=O)c1ccc(S(=O)(=O)N2CCCC(N(C)CCc3ccccc3)C2)cc1 (stereo not drawn)	-	.	-	-	.
O=C(NC(Cc1c[nH]c2ccccc12)C(=O)O)/C(=C\c1ccc2c(c1)OCO2)NC(=O)c1ccccc1 (stereo not drawn)	-	-	-	-	-
COC(=O)COc1ccc(S(=O)(=O)Nc2ccc3c(c2)OCO3)cc1	-	55[fluorescence artefact?]	-	-	-
CCCCCc1c2c(cc(O)c1C(=O)O)OC(=O)c1cc(C(=O)CCCC)c(OC)cc1O2	.	.	-	.	.
O=[N+]([O-])c1ccc(C2=NCCO2)cc1	-	-	-	-	-
SMILES	eIF4H inh	eIF4E 4G PPI	MLLE-PAM2 inh	PABP polyA inh	PERK inh
CN(C)S(=O)(=O)c1ccc(C(=O)NCCc2ccco2)cc1	-	.	-	-	.
Cn1c(SCC(=O)N2CCOCC2)nnc1-c1cccc(NC(=O)c2ccccc2)c1	.	-	-	.	-
CC1Cc2ccccc2N1C(=O)CN1C(=O)NC(C)(CCc2ccccc2)C1=O (stereo not drawn)	-	.	-	-	.
CCN(CC(=O)NCc1ccc(Cl)cc1)CC(=O)Nc1ccc(C(N)=O)cc1	0.4	-	-	-	-
COc1ccc(NC(=O)Nc2ccc(OCc3ccccc3)cc2)cn1	?	.	66	?	.
Cc1ccc(S(=O)(=O)Nc2nc3ccccc3nc2Nc2cccc(S(=O)(=O)N3CCCC3)c2)cc1	?	-	44.9	?	-
CN(C)CCCNC(=O)c1ccc(=O)[nH]n1	91	-	-	84	-
COCCCN(C(=S)NC(=O)c1ccc(C(C)(C)C)cc1)c1c(N)n(Cc2ccccc2)c(=O)[nH]c1=O	-	-	-	-	-
CC(NC(=O)CSC1=NCCS1)c1ccccc1 (stereo not drawn)	-	-	45.7	-	-
NC(=S)N=Nc1c(O)[nH]c2c(Cl)cc(Cl)cc12	.	.	45	.	.
CC1(C)OC(=O)N(Cc2ccco2)C1(C)O (stereo not drawn)	?	-	-	66	-
C/C(=N\NC(=O)COc1cccc(Cl)c1)c1ccc2c(c1)OCCO2	+	-	-	-	-
O=C1NC(=Nc2ccccc2Cl)S/C1=C\c1cc([N+](=O)[O-])ccc1O	-	.	-	13	.
Cc1[nH]c(=S)[nH]c(=O)c1CCOc1ccccc1	-	-	-	-	3.1
Clc1cccc(Cl)c1C1Nc2cccc3cccc(c23)N1	98.8	.	-	81.3	.
O=C(COC(=O)c1ccc(S(=O)(=O)N2CCOCC2)cc1)NC1CCCC1	-	-	-	-	-
Clc1ccc(/C=N/Nc2nc(Cl)nc3ccccc23)cc1	-	-	-	-	-
CC(O)CNc1cnccn1 (stereo not drawn)	63	-	-	71	-
COc1ccccc1OCC(=O)Nc1nnc(-c2ccco2)s1	95.9	-	-	60.5	-
COc1ccc(CC(=O)O/N=C(\N)c2ccccn2)cc1	-	-	-	-	3.1
O=c1[nH]c2ccc(NC(=S)Nc3ccc(F)cc3)cc2[nH]1	-	-	-	-	-
Cc1ccc(NC2=CC(=O)CC(c3ccco3)C2)c(N)c1 (stereo not drawn)	104	-	-	99	-
CC1Cc2ccccc2N1C(=O)CCn1c(=O)oc2ccccc21 (stereo not drawn)	-	-	-	-	-
COc1ccccc1N1CCN(S(=O)(=O)c2ccc(-n3cnnn3)cc2)CC1	71	.	-	-	.
O=C1N=C(N2C=CC(=C3C=CNC=C3)C=C2)/C(=C/N=NC(=O)c2ccccc2O)S1	.	.	48	.	.
SMILES	eIF4H inh	eIF4E 4G PPI	MLLE-PAM2 inh	PABP polyA inh	PERK inh
O=S1(=O)C[C@@H](N2CCC[C@@H]2CO)[C@H](COCc2ccccc2)N1	.	.	-	.	.
O=C(Cc1c(F)cccc1Cl)c1ccc(O)cc1O	-	-	-	57.9	-
O=[N+]([O-])c1ccc(CSc2ccc(S(=O)(=O)N3CCCC3)cn2)cc1	.	.	-	.	.
C=CCC1(CC=C)CCCN1C(=O)C1CCC(=O)N(Cc2ccc(Cl)cc2)C1 (stereo not drawn)	.	.	-	.	.
O=C1NC(c2ccncc2)C(C(=O)c2cccs2)C(O)(C(F)(F)F)N1 (stereo not drawn)	-	-	-	-	3.0
Cc1ccc(C2=NC(=O)/C(=C/c3cc(O)c(O)c(Br)c3)S2)cc1	56.4	-	-	4.2	-
Cc1cccc(NC(=O)CC2Nc3cccc4cccc(c34)NC2=O)c1 (stereo not drawn)	113	-	-	88	-
COc1ccc(-n2sc3ccc(F)cc3c2=O)cc1	.	.	41	.	.
CC(=O)Nc1cccc(OCC(=O)Nc2ccccc2)c1	+	-	-	-	-
O=C1/C(=C/c2ccco2)Cc2ccccc21	80.4	-	-	+	-
